Assay outcomes from PubChem BioAssay.
A selection: hits, their analogues and other compounds. The true share with any hit is near 4.5%.
Gli-Sufu block: blocks Gli-Sufu signaling in a luciferase reporter | inhibition, % at 5 µM | AID 588413 | 340,000 compounds, 0.74% hits | Sufu-KO-LIGHT fibroblasts, Gli luciferase reporter luminescence;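 active = inhibition above about 55%, limit read from the data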;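 also: 0% = DMSO-treated cells and 100% = wells with medium but no cells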
Jurkat NFkB inh: inhibitors of the PMA/ionomycin-induced NF-kB reporter in Jurkat cells; 330,000 compounds, 0.53% hits; PMA/ionomycin-induced NF-kB luciferase reporter, luminescence; inhibition, % at 4 µM; in the data active = inhibition above about 50%
697 NFkB inh: lowers PMA/ionomycin-induced NF-kB signal in 697 B cells; 697 B-cell NF-kB luciferase reporter, 16 h; inhibition, % at 4 µM; 330,000 compounds, 0.33% hits; in the data active = inhibition above about 35%
Mdm2 MdmX PPI: inhibitors of human Mdm2/MdmX interaction | inhibition, % at 8 µM | 330,000 compounds, 3% hits | AID 485346 | O15151+Q00987 | SaOS-2 split-luciferase Mdm2/MdmX complementation, luminescence;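 active = inhibition of at least 50% at 8 µM in the primary screen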
Target sequence (O15151 whole entry, looked up): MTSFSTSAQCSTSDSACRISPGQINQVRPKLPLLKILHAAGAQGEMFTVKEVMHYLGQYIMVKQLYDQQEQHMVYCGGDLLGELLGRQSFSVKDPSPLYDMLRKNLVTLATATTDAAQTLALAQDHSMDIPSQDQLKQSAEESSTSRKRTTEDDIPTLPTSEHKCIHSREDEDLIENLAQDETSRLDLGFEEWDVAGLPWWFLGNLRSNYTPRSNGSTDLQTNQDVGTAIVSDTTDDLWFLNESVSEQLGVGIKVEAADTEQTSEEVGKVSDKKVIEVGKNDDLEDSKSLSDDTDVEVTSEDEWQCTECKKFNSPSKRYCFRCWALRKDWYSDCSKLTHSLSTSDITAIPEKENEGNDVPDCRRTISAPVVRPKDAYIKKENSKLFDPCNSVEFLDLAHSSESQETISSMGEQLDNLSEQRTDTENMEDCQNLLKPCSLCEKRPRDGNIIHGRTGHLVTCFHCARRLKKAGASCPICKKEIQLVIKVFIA
Target sequence (Q00987 whole entry, looked up): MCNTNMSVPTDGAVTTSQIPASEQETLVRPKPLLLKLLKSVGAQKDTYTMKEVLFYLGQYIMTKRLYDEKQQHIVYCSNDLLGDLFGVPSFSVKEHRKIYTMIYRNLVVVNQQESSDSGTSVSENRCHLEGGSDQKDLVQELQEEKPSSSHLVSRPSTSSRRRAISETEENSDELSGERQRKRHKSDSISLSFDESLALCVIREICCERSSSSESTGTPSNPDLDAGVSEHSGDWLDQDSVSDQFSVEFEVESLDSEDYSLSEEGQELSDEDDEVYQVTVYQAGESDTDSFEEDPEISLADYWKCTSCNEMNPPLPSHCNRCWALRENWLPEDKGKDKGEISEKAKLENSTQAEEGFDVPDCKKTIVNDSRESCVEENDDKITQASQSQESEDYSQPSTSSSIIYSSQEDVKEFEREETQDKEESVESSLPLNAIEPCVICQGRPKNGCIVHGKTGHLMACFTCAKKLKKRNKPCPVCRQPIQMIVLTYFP
CSC inhib: cancer stem cell inhibition. cancer stem cell-like cells viability, luminescence. 300,000 compounds, 1.1% hits. AID 2717. inhibition, % at 7.5 µM; in the data active = inhibition above about 75%; tested in HMLE shEcad cells
aSyn 5UTR inh: 5' untranslated region of α-synuclein, MLPCN primary screen | alpha-synuclein 5'UTR reporter, inhibitor activity | inhibition, % (tested at 7.5 µM) | 300,000 compounds, 0.82% hits | AID 1813; in the data active = inhibition above about 60%;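 also: H4 neuroglioblastoma cells stably carrying SNCA 5'UTR luciferase fusion; 0% = DMSO wells and 100% = positive control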
Numbers without * were called inactive; x = not tested or not shown.

SMILES | Gli-Sufu block | Jurkat NFkB inh | 697 NFkB inh | Mdm2 MdmX PPI | CSC inhib | aSyn 5UTR inh
O=C(N/N=C/c1ccc(OC2CSC2)cc1)c1ccccc1 | -14 | -23 | -25 | -33 | 89* | -39
CCN(CC(=O)NCc1ccc(Cl)cc1)C(=O)COc1cccc(C(F)(F)F)c1 | 0 | 7 | 13 | -2 | -2 | 20
CCOC(=O)Cn1c(-c2ccccc2)nc2ccccc2c1=O | 5 | 2 | 5 | 0 | -1 | 5
O=C(Nc1cccc(Cl)c1N1CCCC1)c1cccc(-c2cc3ccccc3oc2=O)c1 | -45 | -12 | -102 | 20 | 84* | -101
C1=C(CCNc2ncnc3c2[nH]c2ccccc23)CCCC1 | 78* | x | x | x | 77* | x
Cc1cccc(-c2oc3ccccc3c2C#CCCO)c1 | 15 | -12 | -27 | 13 | 89* | 11
CCCN(CC1CC1)c1nc(N)c(C#N)c(CC#N)c1C#N | 8 | 5 | -7 | 7 | 6 | 41
O=C(CNC(=O)c1ccccc1Br)N/N=C/c1cc(Br)ccc1O | -8 | 20 | -7 | 36 | 31 | 70*
Cc1nc(Cc2nnc(SC(C)C(=O)Nc3cccc(C#N)c3)o2)cs1 (stereo not drawn) | -9 | 5 | -12 | 33 | -5 | -3
CCN(CC)c1ccc(N=Cc2c(C)[nH]c3ccccc23)cc1 | -5 | -5 | -51 | 4 | 9 | 63*
COc1ccccc1-c1sc2cc3c(cc2c1-c1ccc(O)cc1)OCO3 | 4 | -4 | -4 | 16 | x | x
COC(=O)/C=C1\S/C(=N/NC(=O)c2ccccc2)NC1=O | 5 | -1 | 3 | 15 | -3 | 19
Cc1ccc(NC(=S)N/N=C/c2c(C)[nH]c3ccccc23)cc1 | 3 | -37 | -29 | 25 | 97* | -49
CC(=O)c1sc(NC(=O)c2oc3ccc(F)cc3c2C)nc1C | -70 | -84 | -144 | -60 | -5 | x
CN(C)c1ccc(C=c2c3ccccc3n3c2cc(-c2ccc(Cl)cc2)[n+]3C)cc1 | 83* | x | x | x | x | x
Cc1cc(OCc2ccc(C(=O)NN=C3CCCC3)cc2)ccc1Cl | -13 | -60 | -39 | 4 | 11 | -38
CCC(C)n1ncn(-c2ccc(N3CCN(c4ccc(O)cc4)CC3)cc2)c1=O (stereo not drawn) | 18 | 4 | 5 | -6 | 104* | 73*
CN(C(=O)COC(=O)c1cc(S(=O)(=O)N2CCOCC2)ccc1Cl)C1CCS(=O)(=O)C1 (stereo not drawn) | 2 | 17 | 4 | -10 | -16 | -13
COc1cccc(/C=N/Nc2ncccc2[N+](=O)[O-])c1OC | -20 | 21 | -57 | 15 | 23 | 92*
Cc1ccnc(NC(=O)CCC2COc3ccccc3O2)c1 (stereo not drawn) | 4 | -1 | -9 | 19 | 4 | -19
COc1ccc(NS(=O)(=O)c2cccc(C(=O)N/N=C(\C)c3ccc(-n4ccnc4)cc3)c2)cc1 | 4 | -17 | 1 | 8 | 95* | -19
CN(c1ccc(C(=O)N2CCN(Cc3ccccc3)CC2)cc1)S(=O)(=O)c1ccc(Cl)cc1 | 25 | -4 | 1 | 22 | 1 | 6
O=C1OCCC1Sc1nnc(-c2ccccc2)o1 (stereo not drawn) | 8 | 2 | -16 | 8 | -1 | 13
CCOC(=O)c1c(NC(=O)CN2CCN(C)CC2)sc(C(=O)Nc2ccccc2)c1C | 13 | -40 | -33 | 43 | 79* | -56
Cc1cc(C)n(CC(O)Cn2c3ccc(Cl)cc3c3cc(Cl)ccc32)c(=O)n1 (stereo not drawn) | 8 | 6 | 27 | 24 | 19 | -11
SMILES | Gli-Sufu block | Jurkat NFkB inh | 697 NFkB inh | Mdm2 MdmX PPI | CSC inhib | aSyn 5UTR inh
COc1ccc(/C=N/N(c2ccccc2)c2ccccc2)cc1O | 3 | 6 | -10 | 1 | 81* | -13
CCCn1c(N2CCN(C)CC2)nc2c1c(=O)[nH]c(=O)n2C | -13 | -10 | 10 | 29 | -6 | 4
Cc1ccc(O)c(C(=O)c2cnn(C(=O)c3cccc(S(=O)(=O)N(C)C)c3)c2)c1 | -5 | 3 | -17 | 46 | x | x
CC(=O)Nc1ccc(NC(=O)c2ccc(C3SCC(=O)N3CCc3ccccc3)cc2)cc1 (stereo not drawn) | 17 | 9 | 4 | 20 | -1 | -6
Cc1ccc(/C(N)=N/OC(=O)c2ccco2)cc1 | -102 | -114 | -213 | -95 | -5 | -40
CC(C)CC(c1nnnn1Cc1ccco1)N1CCN(c2cccc(Cl)c2)CC1 (stereo not drawn) | 21 | 12 | 13 | 30 | 110* | 23
Nc1c(Cl)ncnc1N/N=C/c1ccc2ccccc2n1 | 66* | x | x | x | 102* | x
Cc1cccc(C)c1OCC(=O)NNC(=S)NC(=O)C1CC1 | 4 | 6 | 1 | 26 | 12 | 7
O=C(Nc1nnc(-c2ccc(Cl)cc2)o1)Nc1ccccc1Cl | -4 | 5 | -5 | 17 | 11 | 6
CCOC(=O)CN(C)Cc1cn(C)nc1-c1ccc(Oc2ccccc2)cc1 | 16 | -14 | -19 | 16 | -8 | 11
NCCOc1ccc(C2CCCCC2)cc1 | -3 | -21 | -5 | -6 | 2 | 71*
COC(=O)c1ccc(/C=N/Nc2nc(C)c(C)s2)cc1 | -57 | -138 | -196 | -144 | -3 | -188
CCOc1ccccc1CNC(=O)Cn1nc(C)c2c(C)n(-c3ccc(C)cc3)nc2c1=O | -7 | 41 | -27 | 16 | -1 | 13
CC[n+]1c(/C=C/c2ccc(N(C)C)cc2)ccc2ccccc21 | 88* | x | x | x | 54 | 2
O=c1[nH]c(NNC(=S)NCc2ccccc2)nc2c1C1(CCCCC1)Cc1ccccc1-2 | 34 | 2 | 18 | -2 | 106* | 8
O=C(O)c1c[nH]c2ccc([N+](=O)[O-])cc2c1=O | 3 | x | x | x | x | x
COc1ccc(Nc2cc3n(c(=O)n2)CCc2cc(OC)c(OC)cc2-3)c(C)c1 | -8 | 13 | 11 | 30 | 0 | 80*
CCOC(=O)/C(=C\c1ccc(Cl)cc1)c1nc2sc(C)c(C)c2c(=O)[nH]1 | -3 | 4 | -9 | 38 | 118* | -49
CCCc1ccc(C(=O)NNc2ccc(F)cc2)cc1 | -1 | 5 | -7 | 26 | 94* | -6
CN(C)S(=O)(=O)c1cccc(NC(=O)CN2C(=O)NC(Cc3c[nH]c4ccccc34)C2=O)c1 (stereo not drawn) | 39 | x | x | x | 13 | 37
O=C(/C=C/Nc1ccccc1F)c1ccc(Br)cc1 | -102 | x | x | x | 17 | -49
NC(=O)c1cc(Br)cc(C2CCCCC2)c1O | 24 | -15 | -4 | 39 | 58 | 87*
Cc1ccc(S(=O)(=O)Nc2c(NC3CCCCC3)c3ccccc3oc2=O)c(C)c1 | -6 | 13 | -9 | 17 | -21 | 15
Cn1cccc1-c1nc2ccccc2n1Cc1ccccc1 | 2 | -1 | -55 | -9 | 88* | 11
